Experimental findings from PubChem BioAssay (NCATS) are described below.

Results filed as inconclusive are left out. Active and inactive are the calls of the source. The call rests on the fitted dose curve; in most records, active means well fitted curve in the direction sought with a large enough effect; inconclusive means small, poorly fitted or top-dose-only effect, or another doubt; inactive means no such curve, though single readings can be large; an effect the other way counts as inactive or inconclusive.

Assay [1] is described as follows: Quantitative High-Throughput drug screen in 47 multiple myeloma cell lines against the NCATS MIPE library collection: KMM1_JCRB cell viability assay (AID 1918960). Further: nearly all actives have a fitted effect of over 30% in size. The essentials: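 Each line was plated at 500 cells/well and treated 48 h with library drugs. Viability came from CellTiter-Glo luminescence relative to DMSO and cell-free medium controls.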
Assay [2] can be described thus: Quantitative High-Throughput drug screen in 47 multiple myeloma cell lines against the NCATS MIPE library collection: JIM3_ECACC cell viability assay (AID 1918963; further: nearly all actives have a fitted effect of over 35% in size). The essentials: (§1)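 Relative luminescence from CellTiter-Glo served as the viability signal, referenced to DMSO-treated (100%) and cell-free medium (0%) controls. Treatment lasted 48 hours at 37C with 500 cells per well.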

The nature of assay [3]: Quantitative High-Throughput drug screen in 47 multiple myeloma cell lines against the NCATS MIPE library collection: INA6_PLB cell viability assay (AID 1918965; further: nearly all actives have a fitted effect of over 55% in size). In outline: as §1
The nature of assay [4]: Quantitative High-Throughput drug screen in 47 multiple myeloma cell lines against the NCATS MIPE library collection: H1112_PLB cell viability assay (AID 1918967; further: nearly all actives have a fitted effect of over 30% in size). The essentials: (§2)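 Primary qHTS used for cherry-picking: cells at 500/well, library compounds for 48 h (37C, 5% CO2), luminescent ATP assay.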
The nature of assay [5]: Quantitative High-Throughput drug screen in 47 multiple myeloma cell lines against the NCATS MIPE library collection: Karpas25_ECACC cell viability assay (AID 1918968; further: nearly all actives have a fitted effect of over 35% in size). The essentials: as §2
Assay [6] can be described thus: Quantitative High-Throughput drug screen in 47 multiple myeloma cell lines against the NCATS MIPE library collection: KMS27_JCRB cell viability assay (AID 1918970). Further: nearly all actives have a fitted effect of over 30% in size. The essentials: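 Viability inhibition screen, 48 h compound exposure, luminescent ATP read-out.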
Assay [7] is described as follows: Quantitative High-Throughput drug screen in 47 multiple myeloma cell lines against the NCATS MIPE library collection: KMS20_JCRB cell viability assay (AID 1918973). Further: nearly all actives have a fitted effect of over 45% in size. The essentials: as §2
Assay [8] is described as follows: Quantitative High-Throughput drug screen in 47 multiple myeloma cell lines against the NCATS MIPE library collection: Karpas417_ECACC cell viability assay (AID 1918961). The settings on record: Karpas417 myeloma viability, CellTiter-Glo ATP luminescence, 48 h; viability (% of DMSO): at 45.8 µM (top of the series). In outline: as §1
The nature of assay [9]: Quantitative High-Throughput drug screen in 47 multiple myeloma cell lines against the NCATS MIPE library collection: JJN3_DSMZ cell viability assay (AID 1918966; further: nearly all actives have a fitted effect of over 50% in size). In outline:
as §2

The nature of assay [10]: Quantitative High-Throughput drug screen in 47 multiple myeloma cell lines against the NCATS MIPE library collection: KMS12BM_JCRB cell viability assay (AID 1918971). Further: nearly all actives have a fitted effect of over 35% in size. In outline: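 Myeloma cells (500 per well) were exposed to MIPE 4.0 compounds by pin transfer and incubated 48 hours at 37C, 5% CO2. Viability was read as ATP by CellTiter-Glo luminescence, normalised to DMSO (100%) and media-only (0%) wells.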
Potency means the concentration at half of the fitted maximal effect.

Consider `CNC(=O)c1ccc(N2C(=S)N(c3ccc(C#N)c(C(F)(F)F)c3)C(=O)C23CCC3)cc1F`, for which the Potency in assay [1] was 16.6 µM (active); in [2] it was 23.5 µM (active); in [3], 16.6 µM (active); in assay [4] it was 3.72 µM (active); in [5] it was 2.96 µM (active); in assay [7] it was 8.33 µM (active). The Potency result in assay [6] was “inactive”.

Regarding `CNC(=O)N1N=C(c2ccc(N)cc2)c2cc3c(cc2CC1C)OCO3` (stereo unspecified), the Potency was 1.87 µM (active) in assay [8]; 4.69 µM (active) in assay [2]; 1.18 µM (active) in [3]; 1.32 µM (active) in [9]; 9.35 µM (active) in [5]; 3.32 µM (active) in assay [6]. Besides, the Potency entry in assay [4] was “inactive”.

With `CNCC(O)c1ccc(O)cc1` (stereo unspecified), in assay [8], the viability (% of DMSO) was 80.8% (active). Besides, the Potency entry in assay [2], in assay [3], in assay [4], in assay [6] and in assay [10] was “inactive” in each case.

Regarding `CC(C)CC(N(C)C)C1(c2ccc(Cl)cc2)CCC1` (stereo unspecified), the Potency result in assay [1], in assay [2], in assay [9] and in [6] was “inactive” each time. Further, the Potency in [4] was 5.26 µM (active).

`O=P1(NCCCl)OCCCN1CCCl` (stereo unspecified): the Potency in assay [2] was 20.9 µM (active).

For the compound `CC1=C2C[C@@H]3[C@@H](CC=C4C[C@@H](O)CC[C@@]43C)[C@@H]2CC[C@]12O[C@H]1C[C@H](C)CN[C@H]1[C@H]2C`, the Potency entry in [1], in assay [2], in assay [3], in assay [4], in assay [5] and in assay [6] was “inactive” each time. In addition, in [7], the Potency is 0.0469 µM (active).

As for `CN1CCN(C(=O)O[C@H]2c3nccnc3C(=O)N2c2ccc(Cl)cn2)CC1`, the Potency entry in assay [1], in [2], in [3], in assay [4], in [5] and in assay [6] was “inactive” each time.

Turning to `COc1ccc(C(CN(C)C)C2(O)CCCCC2)cc1` (stereo unspecified), the Potency entry in assay [2], in assay [5], in assay [6] and in assay [10] was “inactive” each time.

`COC[C@H]1OC(=O)c2coc3c2[C@@]1(C)C1=C(C3=O)C2CCC(=O)[C@@]2(C)C[C@H]1OC(C)=O` (stereo partly specified): the Potency in assay [1] was 7.43 µM (active); in assay [2], 4.69 µM (active); in assay [3], 2.35 µM (active); in assay [9], 10.5 µM (active); in [4], 2.64 µM (active); in assay [5] it was 0.526 µM (active). Moreover, the Potency in assay [6] was 14.8 µM (active); in assay [10], 10.5 µM (active).

As to `CN(C)CCc1ccc(O)cc1`, the Potency entry in assay [1], in assay [8], in [2], in [4], in assay [6] and in [10] was “inactive” throughout.

In the case of `C=C(C)[C@H]1Cc2c(ccc3c2O[C@@H]2COc4cc(OC)c(OC)cc4[C@@H]2C3=O)O1`, the Potency was 0.235 µM (active) in [1]; 0.935 µM (active) in assay [2]; 0.118 µM (active) in assay [3]; 7.43 µM (active) in [9]; 0.132 µM (active) in assay [4]; 0.0469 µM (active) in assay [5]. The results for the Potency in assay [6], in [10] and in [7] were 0.296 µM (active), 2.64 µM (active) and 0.332 µM (active), respectively.

On to `NCC1(CC(=O)O)CCCCC1`, for which the Potency result in [1], in assay [2], in assay [3], in [9], in assay [4] and in assay [5] was “inactive” in each case. Also, the Potency entry in assay [10] is “inactive”.

With `CCCC(C)(COC(N)=O)COC(=O)NC(C)C` (stereo unspecified), the Potency entry in assay [1], in [3], in assay [4], in assay [5] and in [6] was “inactive” throughout. The viability (% of DMSO) in assay [8] is 64.9% (active).

Turning to `O=c1[nH]c2ccccc2n1CCCN1CCC(n2c(=O)[nH]c3cc(Cl)ccc32)CC1`, the Potency result in assay [2] and in assay [9] was “inactive” each time. Also, the Potency in assay [3] is 18.7 µM (active); in assay [5], 0.0372 µM (active).

Consider `CN(C)CCN(C)CCc1ccc(Cl)c(Cl)c1`, for which the Potency result in assay [1], in assay [2], in assay [3], in [9], in [4] and in assay [6] was “inactive” throughout. The Potency entry in [10] and in [7] was “inactive” each time.

Regarding `Fc1ccc(C(OCCN2CCN(CCCc3ccccc3)CC2)c2ccc(F)cc2)cc1`, in assay [1], the Potency entry is “inactive”. Further, the Potency was 13.2 µM (active) in assay [2]; 13.2 µM (active) in assay [3]; 23.5 µM (active) in assay [9]; 13.2 µM (active) in assay [4]; 8.33 µM (active) in assay [5]; 14.8 µM (active) in [10]. In [7], the Potency is 9.35 µM (active).

Turning to `COc1ccc2c(c1OC)CN1CCc3cc4c(cc3C1C2)OCO4` (stereo unspecified), the Potency in [2] was 16.6 µM (active); in assay [3] it was 18.7 µM (active); in assay [9], 16.6 µM (active); in assay [5], 18.7 µM (active); in assay [6], 20.9 µM (active); in assay [10], 18.7 µM (active). In [4], the Potency result is “inactive”.

With `C#CCN(C)[C@H](C)Cc1ccccc1`, the Potency result in assay [2], in assay [4], in assay [5] and in [7] was “inactive” each time. In addition, in assay [9], the Potency was 8.33 µM (active).

In the case of `O=C(O)C(=O)c1cn(Cc2ccccc2)c2ccc(-c3ccc(OC(F)(F)F)cc3)cc12`, the Potency entry in [1] and in assay [6] was “inactive” throughout. Further, the Potency in assay [2] is 18.7 µM (active); in [4] it was 14.8 µM (active); in assay [5] it was 16.6 µM (active).
